Values without a mark were called inactive. Activity calls are given as the source filed them.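 Rule for the calls, unless noted: active = mean inhibition above 46.68%, the untreated control wells mean plus 3 SD; inactive = the rest.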
What was measured:
[1] = target: Nuclear receptor coactivator 1 (Homo sapiens) (UniProt Q15788); experiment: NCOA1 GAL4-fusion reporter inhibition – cell-based, luminescence, quadruplicate, confirmation (AID 588820); details: HEK293 GAL4-SRC1 luciferase reporter, at 3.6 µM, active compounds read high;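 note: 0% = DMSO wells and 100% = gossypol 36 µM treated wells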
Chain of Nuclear receptor coactivator 1 (Homo sapiens) (Q15788 whole entry, looked up, the tested form may be a part): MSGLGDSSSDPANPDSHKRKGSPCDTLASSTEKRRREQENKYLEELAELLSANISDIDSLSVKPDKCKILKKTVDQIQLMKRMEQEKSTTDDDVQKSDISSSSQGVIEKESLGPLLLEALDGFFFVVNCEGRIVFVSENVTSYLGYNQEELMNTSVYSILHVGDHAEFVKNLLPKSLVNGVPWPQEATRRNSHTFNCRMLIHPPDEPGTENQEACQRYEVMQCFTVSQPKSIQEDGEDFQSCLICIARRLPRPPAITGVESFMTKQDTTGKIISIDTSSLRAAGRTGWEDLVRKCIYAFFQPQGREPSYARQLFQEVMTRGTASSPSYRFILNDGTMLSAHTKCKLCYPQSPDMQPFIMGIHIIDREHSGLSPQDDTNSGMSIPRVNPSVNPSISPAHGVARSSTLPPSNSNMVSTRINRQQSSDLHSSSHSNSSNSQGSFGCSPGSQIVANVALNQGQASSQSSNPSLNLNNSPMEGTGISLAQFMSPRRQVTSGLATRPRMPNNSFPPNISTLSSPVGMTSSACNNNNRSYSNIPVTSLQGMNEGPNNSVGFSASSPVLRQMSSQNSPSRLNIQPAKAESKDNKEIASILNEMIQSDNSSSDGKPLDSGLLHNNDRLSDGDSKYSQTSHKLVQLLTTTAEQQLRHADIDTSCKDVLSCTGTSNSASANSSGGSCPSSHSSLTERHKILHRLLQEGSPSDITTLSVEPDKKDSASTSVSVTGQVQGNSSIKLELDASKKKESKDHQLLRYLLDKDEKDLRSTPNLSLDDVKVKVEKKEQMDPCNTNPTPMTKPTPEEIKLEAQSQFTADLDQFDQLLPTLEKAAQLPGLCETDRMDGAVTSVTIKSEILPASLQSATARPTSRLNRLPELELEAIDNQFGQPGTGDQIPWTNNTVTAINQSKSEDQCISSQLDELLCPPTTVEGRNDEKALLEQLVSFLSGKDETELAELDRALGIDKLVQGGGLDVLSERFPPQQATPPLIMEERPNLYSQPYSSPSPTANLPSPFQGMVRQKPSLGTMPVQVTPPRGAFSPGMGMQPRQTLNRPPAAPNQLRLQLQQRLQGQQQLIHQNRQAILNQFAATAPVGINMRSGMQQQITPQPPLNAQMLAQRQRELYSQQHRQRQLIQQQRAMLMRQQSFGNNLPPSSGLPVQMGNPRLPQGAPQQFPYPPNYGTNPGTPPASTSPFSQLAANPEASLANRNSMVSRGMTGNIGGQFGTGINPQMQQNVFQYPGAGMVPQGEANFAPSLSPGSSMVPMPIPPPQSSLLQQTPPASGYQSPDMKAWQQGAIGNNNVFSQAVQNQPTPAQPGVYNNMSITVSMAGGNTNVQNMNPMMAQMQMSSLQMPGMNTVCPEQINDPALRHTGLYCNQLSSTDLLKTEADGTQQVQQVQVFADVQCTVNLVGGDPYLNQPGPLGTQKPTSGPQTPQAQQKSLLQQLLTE

[2] = repression of VP16-driven luciferase reporter – cell-based, luminescence, high throughput, counter-screen for SRC1 inhibitor project (AID 588824; in the data active = inhibition above about 25%); details: cell-based VP16 transactivation luciferase luminescence; at 3.6 µM; active compounds read high

| Structure (SMILES) | inhibition [1] | inhibition [2] |
| --- | --- | --- |
| COc1ccc(OC)c(/C=N/NC(=O)c2cc3c(OC)cccc3[nH]2)c1 | -19.2% | -10% |
| C[n+]1c2n(c3ccccc31)N=C(c1ccc(Cl)cc1)CS2 | -20.3% | 19.1% |
| CC1(C)CC(NCc2ccccc2)CCO1 (configuration not stated) | -24.7% | -4.92% |
| Cc1ccn(CC(=O)N/N=C/c2cc([N+](=O)[O-])ccc2O)n1 | 7.62% | 9.09% |
| O=C(Nc1cccc(F)c1)/C(=C\c1ccco1)NC(=O)c1ccco1 | -13.4% | -7.03% |
| COC(=O)C(C)NC(=O)C12CC3CC(C1)CC(c1ccc(C)cc1)(C3)C2 (configuration not stated) | -5.33% | 4.73% |
| CCOC(=O)N1CCC(N(CCN(C)C)C(=S)Nc2ccccc2OCC)CC1 | -21.5% | 4.03% |
| C[C@H]1CN([C@@H](C)CO)C(=O)CCCn2nncc2CO[C@H]1CN(C)C(=O)C1CCCCC1 | -19.8% | -11.3% |
| COc1ccc(S(=O)(=O)N(C)C[C@H]2Oc3c(NC(=O)Nc4c(C)noc4C)cccc3C(=O)N([C@H](C)CO)C[C@@H]2C)cc1 | 6.86% | 9.48% |
| CC(C)=CCCC(C)CN1CCC(n2nccc2NC(=O)c2ccccc2)CC1 (configuration not stated) | -6.47% | -14.3% |
| Cc1cc(CSc2ccccc2)ccc1NC(=O)c1ccc(CN2CCOCC2)cc1 | -33.7% | 33.4% (active) |
| NC(=O)c1nsc(C(=O)N(c2ccccc2F)C(C(=O)NCc2ccc(F)cc2)c2ccc(O)cc2)c1N (configuration not stated) | -23.1% | -2.03% |
| COc1cc(C(=O)OCC(=O)NC(N)=O)cc(CN2C(=O)c3ccccc3C2=O)c1OC | -10.9% | -8.55% |
| O=C1NC[C@H](c2ccccc2)OC(=O)[C@@H](Cc2ccc(F)cc2)C/C=C\C[C@H]1CC(=O)N(CCO)Cc1ccccc1 | -35% | -0.29% |
| CCN(C(=O)c1ccc(S(=O)(=O)N2CCC(C)CC2)cc1)C1CCS(=O)(=O)C1 (configuration not stated) | -0.29% | 2.08% |
| CC(=O)c1ccc(S(=O)(=O)N2CCN(CCOc3ccc(Br)cc3)CC2)cc1 | 2.32% | 25.4% (active) |

| Structure (SMILES) | inhibition [1] | inhibition [2] |
| --- | --- | --- |
| CC(C)Nc1ccc(Nc2ccnc3cc4ccccc4cc23)cc1 | 29.3% | 38% (active) |
| COc1cccc(C(C(=O)NC2CCCC2)N(C(=O)c2ccco2)c2ccc(C(C)=O)cc2)c1OC (configuration not stated) | -0.53% | -9.34% |
| CC(=O)c1c(C)n(-c2ccc(C)cc2)c2ccc(O)cc12 | 35% | 19.8% |
| CS(=O)(=O)c1ccc(NC(=O)CCN2C(=O)C3CCCCC3C2=O)cc1 (configuration not stated) | -9.83% | -10.5% |
| COc1ccc(C(=O)Oc2ccc(/C=N/NC(=O)c3ccccc3OC)cc2[N+](=O)[O-])cc1 | -11.5% | -0.66% |
| O=C(COC(=O)C1CCN(c2ccc(C(F)(F)F)cn2)CC1)NCc1cccc(Cl)c1 | 1.02% | -3.36% |
| O=c1ccc2c(ccc3ncccc32)o1 | 18.8% | 8.67% |
| COc1ccc(CCn2c(-c3ccco3)nc3ccccc3c2=O)cc1OC | -30.6% | -17.7% |
| S=C(NC1CCCCC1)N1CCOCCOCCN(C(=S)NC2CCCCC2)CCOCCOCC1 | 7.13% | 7.75% |
| COc1ccc([C@H]2CC(=O)C=C(c3ccnc4ccc(Cl)cc34)C2)cc1 | 2.04% | 29.2% (active) |
| Cc1nc2ccccc2c2oc(C(=O)Nc3ccc(C(C)C)cc3)cc12 | -6.16% | -1.6% |
| O=C(c1ccc(Cl)c(Cl)c1)N1CCN(c2ccccn2)CC1 | -12.5% | 7.01% |
| Cc1cccnc1NC(=O)c1cccc(S(=O)(=O)NCc2ccccc2)c1 | -10.8% | 3% |
| COC(=O)c1ccc(/C=N\NC(=O)CC(=O)NCCc2ccccc2)cc1 | -1.47% | -15.5% |
| Cc1sc(NC(=O)c2ccco2)c(C(c2cccnc2)N2CCC(C)CC2)c1C (configuration not stated) | -5.49% | 26.1% (active) |

— PubChem BioAssay
